Holding throughout (assay): NCI-60 one-dose screen, 48 h (100 = growth as untreated, 0 = no growth, -100 = all killed)
What all share (conditions): 10 µM unless noted

For assay [1], the system named is SK-MEL-2 melanoma.
Assay [2] concerns EKVX NSCLC.
For assay [3], the system named is SN12C renal.
The test system of assay [4] is UO-31 renal.
Assay [5] relates to TK-10 renal.
For assay [6], the system named is CAKI-1 renal.
The subject of assay [7] is A498 renal.
The subject of assay [8] is CCRF-CEM leukemia.
Assay [9] deals with MOLT-4 leukemia.
Assay [10] relates to ACHN renal.

For 12 molecules, growth results are on record in PubChem BioAssay (NCI).

The structures appear in SMILES notation. This is part of a sample that, as a whole, favours compounds with a hit. Of some 83,000 tested, about 20% had one in any assay.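 Results are percent growth after 48 hours of single-concentration exposure. 100 means growth as in untreated cells, lower positive values show inhibition; negative values down to -100 show cell death.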 A number with no mark means an inactive call. Activity calls are given as the source filed them. The calls were made as follows: active = growth percent below 10; inactive = the rest.

Consider `CCn1c(SCC(=O)N/N=C(\C)c2ccc(Cl)cc2)nc2c1c(=O)n(C)c(=O)n2C`, for which the growth in assay [1] is 116%; in assay [2], 97.9%; in [3], 100%; in [4] it was 80.8%; in assay [5], 125%; in assay [6], 85.3%. The figures for the growth in assay [7], in assay [8] and in assay [9] were 91.3%, 99.6% and 92.2%, respectively.

`CCN(CC)CC(O)COc1c(Br)c(Br)c(Br)c2c1OC(C)(C)C2` (stereo unspecified): the growth was 338% in [1]; 105% in [2]; 79.4% in [3]; 91.2% in assay [4]; 58.4% in assay [5]; 17.6% in assay [6]. In addition, the growth in [7] was -86.9% (active); in assay [8] it was 45.8%; in [9], 22.3%.

Take `O=C1Nc2ccccc2/C1=C/c1nc2ccccc2c(=O)[nH]1`: the growth in [1] was 103%; in assay [2] it was 80.6%; in assay [3] it was 89.5%; in assay [4], 64.4%; in assay [5] it was 181%; in assay [6] it was 84.2%. For the same molecule, the growth in assay [7] was 102%; in [8], 55.8%; in [9], 86%.

In the case of `O=C(/C=C/c1ccccc1)Nc1ncc(Cc2ccccc2Cl)s1`, the growth in [1] is 25.7%; in [2], 38.2%; in assay [3], 37.2%; in [4] it was 39.2%; in assay [5], 44.6%; in assay [6], 26.2%. Besides, the growth was -6.96% (active) in [7], 15.9% in [8] and 34.2% in assay [9].

On to `N#Cc1c(-c2ccccc2)[nH]c2ncc(-c3ccccc3)n2c1=O`, for which the growth is 72.9% in assay [1]; 75.3% in assay [2]; 99.5% in assay [3]; 65.4% in assay [4]; 120% in assay [5]; 83.4% in [10]. Moreover, the growth was 83.4% in [6], 102% in [7] and 101% in [9].

In the case of `COC(=O)c1c2c(c(C)[n+]([O-])c1C)C(=O)C(NCc1cccc(OC)c1)=CC2=O`, the growth was 64.3% in assay [1]; 57.2% in assay [2]; 2.9% (active) in assay [3]; 76.8% in assay [4]; 104% in assay [5]; 55.7% in [6]. Also, the figures for the growth in assay [7], in assay [8] and in assay [9] were 108%, 16.3% and 3.8% (active), respectively.

On to `OCCn1cc(-c2nc(-c3c[nH]c4ncccc34)cs2)c2cc(F)ccc21`, for which the growth in assay [1] is 66.2%; in [2], 37.2%; in assay [3], 80.3%; in [4], 39.4%; in [5], 62.1%; in assay [6], 70.7%. Moreover, the growth is 23% in assay [7], 56% in [8] and 54.5% in [9].

As to `O=c1[nH]c(-c2ccccc2)nc2sc3cc(O)ccc3c12`, the growth in assay [1] was 103%; in assay [2], 66.4%; in assay [3], 89.1%; in assay [4], 55.9%; in [5] it was 99.9%; in [6], 68.9%. In addition, the growth is 79.3% in [7] and 66.9% in [9].

Turning to `O=C(Nc1cccc(-c2ccc(Cl)c(C(F)(F)F)c2)c1)C1CCN(Cc2cccc3cccnc23)CC1`, the growth in assay [1] is 31.6%; in assay [2] it was 34.6%; in assay [3], 4.06% (active); in assay [4], 2.47% (active); in assay [5] it was 80.6%; in assay [6] it was -52.5% (active). Also, the growth in assay [7] is 58.7%; in assay [9] it was -9.69% (active).

Consider `O=C(c1ccncc1)N1N=C(c2ccc(Cl)cc2)C[C@H]1c1cn(-c2ccccc2)nc1-c1ccccc1`, for which the growth in assay [2] was 87.2%; in [3] it was 86.6%; in assay [4] it was 90.1%; in [5] it was 109%; in assay [10], 70.8%; in [6] it was 65.4%. Besides, the growth in [7] is 102%; in [8], 78.9%; in [9], 70.8%.

Consider `CC(C)=CCCC(C)c1ccc(C)c2c1OCN(CCCCCO)C2` (stereo unspecified), for which the growth in assay [2] was 102%; in assay [3], 78.6%; in [4] it was 57%; in assay [5], 73.7%; in [10], 94.1%; in assay [6], 78.1%. Besides, the growth was 75.3% in assay [7], 96% in [8] and 66.5% in assay [9].

With `COC(=O)Nc1nc2ccc(S(=O)c3ccccc3)cc2[nH]1` (stereo unspecified), the growth in assay [2] is 80%; in assay [3], 82.2%; in assay [4], 65%; in [5] it was 92.9%; in [10], 86.1%; in assay [6], 63.2%. For the same molecule, the figures for the growth in assay [7], in assay [8] and in assay [9] were 56.6%, 66.9% and 70.5%, respectively.
